# Laboratory results published in PubChem BioAssay.
# Test: adipocyte viability effects, profiling panel, cell-based, 3T3-L1 adipocytes, calcein-AM fluorescence, 48 h, basal (AID 1163); also: test concentration not given here
# Conditions: 3T3-L1 adipocytes viability, higher = more signal
row,SMILES,z-score
1,COCCOC(=O)N1C(=O)[C@@]2(c3ccccc31)[C@H](C(=O)N1CCN(c3ncccn3)CC1)[C@H]1C(=O)O[C@H](c3ccccc3)[C@H](c3ccccc3)N1[C@@H]2c1ccccc1OCCO,0.549
2,Cc1ccc(C(C)CC(O)C2C=CC3C(=O)N(C)C(=O)C3N2Nc2ccccc2)o1 (stereo unspecified),-1.01
3,CC1CC/C=C\[C@H]2OC34C=CCN(CCN5CCOCC5)C(=O)[C@H]3N(CCCO)C(=O)[C@@H]4C2C(=O)O1 (stereo partly specified),0.483
4,CCCNC(=O)[C@@]1(c2ccc([N+](=O)[O-])cc2)CC(=O)N(C(C)C)[C@@H]1c1ccc(CO)cc1,0.81
5,C=C(COC)/C(=C/C[C@H](OC(C)=O)c1ccccc1OCCO)c1cc(C(=O)OC)ccc1OC,1.66
6,CC(C)C(=C=CC[C@H](O)c1ccccc1OCCO)C[C@H](O)COCc1ccccc1,-0.0066
7,CCCC[C@H]1OB(O)C[C@H]2C1=C(COc1ccccc1)C[C@H]1C(=O)C=CC(=O)[C@H]12,-0.0337
8,Cc1ccc(N2C(=O)c3ccccc3[C@](C)(C(=O)NCCCN(C)C)[C@@H]2c2ccc(CO)cc2)nc1,0.85
9,CCCCC(O)C1C=CC2C(=O)N(c3ccccc3)C(=O)C2N1Nc1ccc([N+](=O)[O-])cc1 (stereo unspecified),-0.229
10,C=CCC(OC(C)=O)[C@@H]1[C@@H](N(Cc2ccc(-c3cccc(C(F)(F)F)c3)o2)C(=O)c2ccc(-c3ccccc3)cc2)c2cc(OCCCO)ccc2N1C(=O)c1ccc2ccccc2c1 (stereo partly specified),1.28
11,C=C(CCCC)/C(=C/C[C@H](OC(C)=O)c1cccc(OCCO)c1)c1cnc2ccccc2c1,1.16
12,OCCCC1=CC(c2ccc(CN3CCCC3)cc2)N(Cc2cccc(OC(F)(F)F)c2)CC1 (stereo unspecified),-0.267
13,C=C(COC)C(=O)CC[C@H](OC(=O)c1cccnc1)c1ccc(OCCO)cc1,0.0993
14,COc1ccc(C(O)C2C=CC3C(=O)N(c4ccccc4)C(=O)C3N2Nc2ccc(C#N)cc2)cc1OCc1ccccc1 (stereo unspecified),-0.735
15,C=CCNC(=O)[C@H]1[C@@H]2C(=O)O[C@@H](c3ccccc3)[C@@H](c3ccccc3)N2[C@@H](c2ccc(OCCO)cc2)[C@]12C(=O)Nc1ccc(C#CC3(O)CCCCCC3)cc12,1.36
16,CC[C@@H]1C=C(C(=O)O)[C@H](c2ccc(OC)cc2)N1S(=O)(=O)c1ccc(C)cc1,-0.32
17,O=C1C2C=CC(C(O)C3CCCCC3)N(n3cnnc3)C2C(=O)N1Cc1ccccc1 (stereo unspecified),0.379
18,[N-]=[N+]=NCc1ccccc1[C@@H]1OC(c2ccc(OCCCO)cc2)=N[C@]1(Cc1ccccc1N=[N+]=[N-])C(=O)O,1.47

row,SMILES,z-score
1,COC(=O)c1cccc([C@H]2OC(=CC(=O)OC(C)C)C[C@@H](c3cccc(C(=O)OC)c3)O2)c1,0.229
2,CN(C)CCCNC(=O)[C@@]1(Cc2ccccc2I)c2ccccc2C(=O)N(C2CCCCC2)[C@H]1c1ccc(CO)cc1,-0.546
3,O=C1NC(=O)C2C1C=CC(C(O)c1ccc(B(O)O)cc1)N2Nc1ccc(Cl)cc1Cl (stereo unspecified),-1.33
4,COC(=O)[C@@]1(Cc2ccccc2)[C@H]2c3cc(C(=O)N(C)C)n(CCO)c3C[C@H]2CN1C(=O)c1ccccc1,0.18
5,C=C(CCCC)C(=O)CC[C@H](OC(=O)c1ccccc1-c1ccccc1C(=O)O)c1ccc(OCCO)cc1,0.251
6,O=C1OCCC=C[C@H]2OC34C=CCN(c5ccc6ccccc6c5)C(=O)[C@H]3N(CCO)C(=O)[C@@H]4C12 (stereo partly specified),-0.423
7,COc1cc(CO)cc(I)c1O[C@H]1C=C(C(=O)NCCO)C[C@@H]2O[C@H]12,0.254
8,COCCOC(=O)N1C(=O)[C@@]2(c3cc(C#CCC(C(=O)OC)C(=O)OC)ccc31)[C@H](C(=O)Nc1nc3ccccc3s1)[C@H]1C(=O)O[C@H](c3ccccc3)[C@H](c3ccccc3)N1[C@@H]2c1ccc(OCCO)cc1,0.502
9,CC(C)C[C@H]1NC(=O)C([C@@H](C)OCc2ccccc2)NC(=O)[C@@]23C(=O)N[C@@H](Cc4ccccc4)C2[C@H](C)[C@@]2(C)O[C@H]2C3/C=C/C/C=C\CNC1=O (stereo partly specified),1.9
10,C=C(COC)/C(=C/C[C@@H](OC(C)=O)c1ccccc1OCCO)c1cnc2ccccc2c1,1.5
11,COc1ccc([Si](C)(C)[C@@H]2[C@@H](CC(=O)N3CCC[C@H]3CO)O[C@]3(C(=O)N(Cc4ccc(N5CCOC5=O)cc4)c4ccccc43)[C@H]2C)cc1,1.05
12,COC(=O)[C@@]1(Cc2ccccc2)[C@H]2c3cc(C(=O)N(C)C)n(CCSC(=N)N)c3C[C@H]2CN1C(=O)c1ccccc1,0.451
13,O=C1O[C@@H](c2ccccc2)[C@@H](c2ccccc2)N2[C@@H](c3ccc(OCCO)cc3)[C@]3(C(=O)Nc4ccc(C#CC5(O)CCCCCC5)cc43)[C@@H](C(=O)Nc3nc4ccccc4s3)[C@H]12,1.33
14,COCCCN1C(=O)[C@@]2(c3ccc([N+](=O)[O-])cc3)CC(=O)N(CC34CC5CC(CC(C5)C3)C4)[C@@H]2c2ccc(CO)cc21,-0.731
15,O=C1C2C=CC(C(O)c3cccs3)N(Nc3ccc([N+](=O)[O-])cc3)C2C(=O)N1c1ccccc1 (stereo unspecified),-1.01
16,C=C1C(=O)C=C2CN(C(=O)c3ccccc3)[C@@](Cc3ccc(OC)cc3)(C(=O)OC)[C@@H]12,-0.033
17,CCOC(=O)C[C@H]1[C@H](OC(=O)c2cc3ccccc3oc2=O)[C@@H](NC(=O)CC(C)C)c2cc(OCCCO)ccc2N1C(=O)Cc1ccc(OC)cc1,0.967
18,CCOC(=O)C1=CC[C@@H](c2ccccc2)N(S(=O)(=O)c2ccc(C)cc2)[C@H]1c1ccccc1I,-1.01
